From PubChem BioAssay AID2110 (National Center for Advancing Translational Sciences (NCATS), 2009)
Where “and” joins values, the source holds several entries; their conditions need not be identical. Equal values may be shown once. Records with an inconclusive call do not appear. A number with no mark means an inactive call. Calls of active or inactive are those of the source. Calls come from the whole dose curve; as a rule, active = well fitted curve in either direction with a large enough effect; inconclusive = small, poorly fitted or top-dose-only effect; inactive = no such curve, though single readings can be large or run the other way.

What follows are compounds tested against Lysosomal alpha-glucosidase (Homo sapiens) (UniProt P10253) (assay: Confirmation of Inhibitors and Activators of Purified Human alpha-Glucosidase Using an Alternate Red Fluorescent Susbtrate). Settings: purified enzyme, red fluorogenic substrate; series mostly up to 63.4 µM; activity change, negative = inhibition: at the top concentration.
From the text: NIH Chemical Genomics Center [NCGC]
NIH Molecular Libraries Probe Production centers Network [MLPCN]
Assay Submitter (PI): Wei Zheng
Alpha-glucosidase is responsible for hydrolysis of terminal, non-reducing 1,4-linked alpha-D-glucose residues with release of alpha-D-glucose. It is a lysosomal hydrolase that is required for the degradation of a small percentage (1-3%) of cellular glycogen in human. Deficiency of this enzyme results in glycogen-storage disease type II (GSDII), also referred to as Pompe disease, an autosomal recessive disorder. Structurally normal glycogen is accumulated in lysosomes and cytoplasm in affected patients, primarily in muscle tissues. Excessive glycogen storage within lysosomes may interrupt normal functioning of other organelles and leads to cellular injury. In turn, this leads to enlargement and dysfunction of the entire organ involved (eg, cardiomyopathy and muscle weakness).
It has reported that the improper folding and trafficking of alpha-glucosidase resultinged from the genetic mutations may account for a significant number of Pomrope patients. […] We optimized this alpha-glucosidase assay in 1536-well plate format for identifying the novel small molecule inhibitors with the structures other than the sugar analogs in order to develop the new pharmacological chaperones. This assay attempted to confirm hits from the primary screening using an alternate fluor than the primary screen used.
NCGC Assay Protocol Summary:
This is a fluorogenic enzyme assay with resorufin-alpha-D-pyranoside as the substrate and recombinant human alpha-glucosidase as the enzyme preparation. Upon the hydrolysis of this fluorogenic substrate, the resulting product, resorufin, can be excited at 573 nm and emits at 610 nm which can be detected by a standard fluorescence plate reader. Data were normalized to the controls for basal activity (without enzyme) and 100% activity (with enzyme). The AC50 values were determined from concentration-response data modeled with the standard Hill equation.
Assay buffer: 50 mM citric acid (titrated with potassium phosphate to pH 5.0), 0.005% Tween-20, pH 5.0. (pH 5.0 is an optimal condition for this enzyme assay)
1536-well assay protocol for the human alpha-glucosidase:
(1) Add 2 ul/well of enzyme (4 nM final)
(2) Add 23 nL compounds in DMSO solution. The final titration was 0.7 nM to 77 uM.
(3) Add 1 ul of substrate (400 uM final)
(4) Incubate at room temperature for 20 min.
(5) Add 2 ul stop solution (1M NaOH and 1M Glycine mixture, pH 10)
(6) Detect the assay plate in a ViewLux plate reader (PerkinElmer) with Ex=365 nm and Em=440nm.
Keywords: Alpha-glucosidase, Pompe Disease, pharmacological chaperone, chaperone therapy, high throughput screening, alpha-glucosidase inhibitor, MLSMR, MLSCN, NIH Roadmap, qHTS and NCGC
For `CC(=O)c1ccc(N2CCN(S(=O)(=O)c3cc4c(cc3Cl)NC(=O)C4)CC2)cc1`, the Potency was 1.63 µM [inhibitor] (active) and 5.17 µM [inhibitor] (active). With `CCCN1CNc2c(c(=O)[nH]c(=S)n2CCc2ccc(C)cc2C)C1` the Potency was 2.82 µM (active). In the case of `CC(=O)c1ccc(N2CCN(C(=O)c3ccc4c(c3)CCC(=O)N4)CC2)cc1`, the “activity change, negative = inhibition” value is reported as -4.65%. `OCCNc1nc(-c2cccs2)nc2ccccc12` was tested, and the “activity change, negative = inhibition” value was 0.869%. `O=S(=O)(c1ccc(Cl)cc1)N1CCN(c2nc(-c3cccs3)nc3ccccc23)CC1` was tested, and the “activity change, negative = inhibition” value was -7.19%. `CCCN1CNc2c(c(=O)[nH]c(=S)n2CCc2ccccc2C)C1` was tested, and the Potency was 8.91 µM (active). In the case of `CCCN1CNc2c(c(=O)[nH]c(=S)n2CCc2cc(C)cc(C)c2)C1`, the Potency is reported as 3.16 µM (active). In the case of `CCCN1CNc2c(c(=O)[nH]c(=S)n2CCc2cccc(OC)c2OC)C1`, the Potency is reported as 10 µM (active). For `CC(=O)c1ccc(N2CCN(S(=O)(=O)c3ccc4c(c3)C(=O)OC4)CC2)cc1`, the “activity change, negative = inhibition” value was 0.0821%. In the case of `CCCN1CNc2c(c(=O)[nH]c(=S)n2CCc2cccc(Cl)c2)C1`, the Potency is reported as 11.2 µM (active). For `COc1ccc(CCn2c3c(c(=O)[nH]c2=S)CN(CC(C)C)CN3)cc1OC`, the Potency was 0.631 µM (active). In the case of `CC(=O)c1ccc(N2CCN(C(=O)c3ccc4c(c3)CC(=O)N4)CC2)cc1`, the “activity change, negative = inhibition” value is reported as -10.5%. With `O=Cc1ccc(N2CCN(S(=O)(=O)c3ccc4c(c3)CC(=O)N4)CC2)cc1` the Potency was 4.11 µM [inhibitor] (active). For `CCCN1CNc2c(c(=O)[nH]c(=S)n2CCc2cc(C)ccc2C)C1`, the Potency was 3.16 µM (active). `CCCN1CNc2c(c(=O)[nH]c(=S)n2CCc2ccccc2OC)C1` was tested, and the Potency was 11.2 µM (active). `CC(=O)c1ccc(N2CCN(S(=O)(=O)c3ccc4c(c3)CCCN4C(C)=O)CC2)cc1` was tested, and the “activity change, negative = inhibition” value was -15.8%. In the case of `CC(=O)c1ccc(N2CCN(S(=O)(=O)c3ccc4[nH]c(=O)oc4c3)CC2)cc1`, the “activity change, negative = inhibition” value is reported as -5.47%. For `CCCN1CNc2c(c(=O)[nH]c(=S)n2CCc2ccc(C)cc2)C1`, the Potency was 11.2 µM (active). In the case of `CCCN1CNc2c(c(=O)[nH]c(=S)n2CCc2ccc(OCC)c(OCC)c2)C1`, the Potency is reported as 1.78 µM (active). `COc1ccc(CCn2c3c(c(=O)[nH]c2=S)CN(c2ccccc2)CN3)cc1OC` was tested, and the Potency was 7.94 µM (active). For `CCCN1CNc2c(c(=O)[nH]c(=S)n2CCc2c(C)cccc2C)C1`, the Potency was 3.16 µM (active). `CC(=O)c1ccc(N2CCN(S(=O)(=O)c3ccc4c(c3)C(Cl)(Cl)C(=O)N4)CC2)cc1` was tested, and the Potency was 41.1 µM [inhibitor] (active). For `N#CC(=C(\N)Sc1ccccc1N)/C(C#N)=C(/N)Sc1ccccc1N`, the Potency was 44.7 µM (active). For `CCCN1CNc2c(c(=O)[nH]c(=S)n2CCc2cccc(C)c2)C1`, the Potency was 7.08 µM (active). `CCCN1CNc2c(c(=O)[nH]c(=S)n2CCc2ccc(Cl)c(Cl)c2)C1` was tested, and the Potency was 2.24 µM (active). `CCCN1CNc2c(c(=O)[nH]c(=S)n2CCc2ccc(OC)c(OC)c2)C1` was tested, and the Potency was 2 µM (active). `COc1ccc(CCn2c3c(c(=O)[nH]c2=S)CN(C(C)C)CN3)cc1OC` was tested, and the Potency was 11.2 µM (active). In the case of `CCCN1CNc2c(c(=O)[nH]c(=S)n2CCc2ccc(OC)cc2OC)C1`, the Potency is reported as 2.51 µM (active). With `COc1ccc(CCc2c[nH]c(=O)c3cncnc23)cc1OC` the “activity change, negative = inhibition” value was 2.32%. With `CCCN1CNc2c(c(=O)[nH]c(=S)n2CCCc2ccccc2)C1` the Potency was 31.6 µM (active). `O=c1[nH]cc(CCc2ccccc2)c2ncncc12` was tested, and the “activity change, negative = inhibition” value was -2.36%. For `COc1ccc(C#Cc2c[nH]c(=O)c3cncnc23)cc1OC`, the “activity change, negative = inhibition” value was -0.698%. With `COc1ccc(CCn2c3c(c(=O)[nH]c2=S)CN(C)CN3)cc1OC` the Potency was 7.94 µM (active). `N#Cc1ccc(N2CCN(S(=O)(=O)c3ccc4c(c3)CC(=O)N4)CC2)cc1` was tested, and the Potency was 3.26 µM [inhibitor] (active). `CCCN1CNc2c(c(=O)[nH]c(=S)n2CCc2ccc(OC)cc2)C1` was tested, and the Potency was 6.31 µM (active). For `Clc1ncc(C#Cc2ccccc2)c2ncncc12`, the “activity change, negative = inhibition” value was 3.52%. With `COc1ccc(CCn2c(=S)[nH]c(=O)c3c(C)cc(C)nc32)cc1OC` the “activity change, negative = inhibition” value was 7.14%. `CCCN1CNc2c(c(=O)[nH]c(=S)n2CCc2cccc(Cl)c2Cl)C1` was tested, and the Potency was 0.158 µM (active). For `CC(=O)c1ccc(N2CCN(S(=O)(=O)c3ccc4c(c3)CCC(=O)N4)CC2)cc1`, the “activity change, negative = inhibition” value was -4.87%. In the case of `COc1ccc(N2CCN(S(=O)(=O)c3ccc4c(c3)CC(=O)N4)CC2)cc1`, the Potency is reported as 18.8 µM [inhibitor] (active).
